Data reported in PubChem BioAssay (NCATS).
Records with an inconclusive call do not appear. Calls of active or inactive are those of the source. Calls come from the whole dose curve; as a rule, active = well fitted inhibition curve with a large enough effect; inconclusive = small, poorly fitted or top-dose-only effect; inactive = flat fitted curve, though single readings scatter.

Assays:
CRL-7250 = normal cell line; assay: Cytotoxic Profiling of Annotated Libraries Using Quantitative High-Throughput Screening (AID 1296008); conditions: Five cell lines viability, CellTiter-Glo ATP luminescence, 48-72 h; max response: hits give low values; for max response: % is set by controls: 0 for no effect and ±100 for the full control effect
How it was run: (§1)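 Cells exposed to compounds for 48 or 72 hr at 37 degrees Celsius. Viability read as ATP-coupled luminescence with CellTiter-Glo after 10 min at room temperature.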

HEK293 = assay: as above; conditions: Five cell lines viability, CellTiter-Glo ATP luminescence, 48-72 h; max response: hits give low values
How it was run: as §1

HaCat [1] = assay: as above; conditions: Five cell lines viability, CellTiter-Glo ATP luminescence, 48-72 h; max response: hits give low values
How it was run: as §1

KB-3-1 = assay: as above; conditions: Five cell lines viability, CellTiter-Glo ATP luminescence, 48-72 h; max response: hits give low values
How it was run: as §1

NIH3T3 = assay: as above; conditions: Five cell lines viability, CellTiter-Glo ATP luminescence, 48-72 h; max response: hits give low values
How it was run: as §1

HACAT [2] = assay: qHTS assay to identify novel small-molecules to repurpose for Merkel cell carcinoma treatment (AID 1296009); conditions: MCC and control cell lines, CellTiter-Glo viability, 72 h; at 44.8 µM (top of the series) unless noted
How it was run: (§2)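 Dose-response viability screen; 72 hr exposure at 37 degree celsius; CellTiter-Glo added, 10 min room temperature, luminescence read; RLUs scaled between no-cell and DMSO wells.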

HEK293T = assay: as above; conditions: MCC and control cell lines, CellTiter-Glo viability, 72 h; series mostly up to 44.8 µM
How it was run: as §2
Note: nearly all actives have a fitted effect of over 60% in size.

COc1ccc(/C=C/C(=O)O[C@H]2[C@@H]3C=CO[C@@H](O[C@@H]4O[C@H](CO)[C@@H](O)[C@H](O)[C@H]4O)[C@@H]3[C@@]3(CO)O[C@@H]23)cc1O
inactive: outcome (CRL-7250) | outcome (HEK293) | outcome (HaCat [1]) | outcome (KB-3-1) | max response (NIH3T3) 2.14% | outcome (HACAT [2]) inactive [at 17.4 µM] | Potency (HEK293T)

Cc1nnc(C(C)C)n1C1CC2CCC(C1)N2CCC(NC(=O)C1CCC(F)(F)CC1)c1ccccc1 (centres undefined)
inactive: max response (CRL-7250) -10.9% | outcome (HEK293) | outcome (HaCat [1]) | max response (KB-3-1) 8.02% | max response (NIH3T3) -0.909% | outcome (HACAT [2]) | Potency (HEK293T)

COc1c(C)c2c(c(O)c1C/C=C(\C)CC/C=C(\C)CCC(=O)O)C(=O)OC2
inactive: max response (CRL-7250) -4.04% | outcome (HEK293) | outcome (HaCat [1]) | outcome (KB-3-1) | max response (NIH3T3) 0.0064% | outcome (HACAT [2]) | Potency (HEK293T)

C=C1[C@H]2[C@H](O[C@@H]3O[C@H](COC(=O)/C=C/c4cc(OC)c(O)c(OC)c4)[C@@H](O)[C@H](O)[C@H]3O)OC=C(C(=O)O)[C@H]2C[C@@H]1O
inactive: outcome (CRL-7250) | outcome (HEK293) | outcome (HaCat [1]) | outcome (KB-3-1) | max response (NIH3T3) 4.54% | outcome (HACAT [2]) inactive [at 17.4 µM] | Potency (HEK293T)

COc1ccc(/C=C/C(=O)O[C@@H]2[C@@H](OC(C)=O)[C@@H](OC(C)=O)[C@H](O[C@H]3[C@@H]4C=CO[C@@H](O[C@@H]5O[C@H](CO)[C@@H](O)[C@H](O)[C@H]5O)[C@@H]4[C@@]4(CO)O[C@@H]34)O[C@H]2C)cc1O
inactive: max response (CRL-7250) 3.11% | outcome (HEK293) | outcome (HaCat [1]) | max response (KB-3-1) 9.42% | max response (NIH3T3) 3.23% | outcome (HACAT [2]) inactive [at 17.4 µM] | Potency (HEK293T)

CCCC(N[C@@H](C)C(=O)N1[C@H](C(=O)O)C[C@@H]2CCCC[C@@H]21)C(=O)OCC (some centres undefined)
inactive: outcome (CRL-7250) | outcome (HEK293) | outcome (HaCat [1]) | outcome (KB-3-1) | outcome (NIH3T3) | outcome (HACAT [2]) | Potency (HEK293T)

COc1cc(C(O)C(CO)Oc2ccc(CCCO[C@@H]3O[C@@H](C)[C@H](O)[C@@H](O)[C@H]3O)cc2OC)ccc1O (some centres undefined)
inactive: outcome (CRL-7250) | outcome (HEK293) | outcome (HaCat [1]) | outcome (KB-3-1) | max response (NIH3T3) -2.23% | outcome (HACAT [2]) inactive [at 17.4 µM] | Potency (HEK293T)

COc1ccc2c(c1)OC[C@]1(O)c3cc4c(cc3O[C@H]21)OCO4
inactive: max response (CRL-7250) -0.876% | outcome (HEK293) | outcome (HaCat [1]) | outcome (KB-3-1) | outcome (NIH3T3) | outcome (HACAT [2]) | Potency (HEK293T)

CCOc1nc2cccc(C(=O)OCc3oc(=O)oc3C)c2n1Cc1ccc(-c2ccccc2-c2noc(O)n2)cc1
inactive: outcome (CRL-7250) | outcome (HEK293) | outcome (HaCat [1]) | outcome (KB-3-1) | outcome (NIH3T3) | outcome (HACAT [2]) | Potency (HEK293T)

Cn1ccnc1CCOC(c1cc2nccc(C(=O)O)c2[nH]1)c1ccccc1Cl (centres undefined)
inactive: outcome (CRL-7250) | outcome (HEK293) | outcome (HaCat [1]) | max response (KB-3-1) 2.27% | max response (NIH3T3) 4.24% | outcome (HACAT [2]) | Potency (HEK293T)

CC(C)=CCC/C(C)=C/CC/C(C)=C/CC[C@]1(C)CCc2cc(O)cc(C)c2O1
inactive: max response (CRL-7250) 3.81% | outcome (HEK293) | outcome (HaCat [1]) | max response (KB-3-1) 1.67% | max response (NIH3T3) 1.13% | outcome (HACAT [2]) inactive [at 17.4 µM] | Potency (HEK293T)

COc1cc(/C=C/C(=O)OC2CC(C)=C(C(=O)O)/C2=C/CO[C@@H]2O[C@H](CO)[C@@H](O)[C@H](O)[C@H]2O)ccc1O (some centres undefined)
inactive: max response (CRL-7250) 4.12% | outcome (HEK293) | outcome (HaCat [1]) | outcome (KB-3-1) | outcome (NIH3T3) | outcome (HACAT [2]) inactive [at 17.4 µM] | Potency (HEK293T)

COc1ccc(/C=C/C(=O)O[C@@H]2[C@@H](O)[C@H](C)O[C@@H](OC3C4C=COC(O[C@@H]5O[C@H](CO)[C@@H](O)[C@H](O)[C@H]5O)C4C4(CO)OC34)[C@@H]2O)cc1OC (some centres undefined)
inactive: max response (CRL-7250) 0.628% | outcome (HEK293) | outcome (HaCat [1]) | max response (KB-3-1) -0.119% | max response (NIH3T3) 0.929% | outcome (HACAT [2]) inactive [at 17.4 µM] | Potency (HEK293T)

C/C=C/C=C/C(CC(=O)O)Nc1ccc(C=O)cc1 (centres undefined)
inactive: outcome (CRL-7250) | outcome (HEK293) | outcome (HaCat [1]) | max response (KB-3-1) 5.57% | max response (NIH3T3) 3.97% | outcome (HACAT [2]) | Potency (HEK293T)

C=CC1C(O[C@@H]2O[C@H](CO)[C@@H](O)[C@H](O)[C@H]2O)OC=C(C(=O)OC)C1CC(=O)O (some centres undefined)
inactive: outcome (CRL-7250) | outcome (HEK293) | outcome (HaCat [1]) | max response (KB-3-1) 9.2% | max response (NIH3T3) 3.11% | outcome (HACAT [2]) inactive [at 17.4 µM] | Potency (HEK293T)

CC1CCC2(C)C(CC(O)C(O)C23CO3)C1(C)CCC1=CC(=O)OC1O (centres undefined)
inactive: max response (CRL-7250) -22% | outcome (HEK293) | outcome (HaCat [1]) inactive; activator | max response (KB-3-1) 4.04% | max response (NIH3T3) 3.09% | outcome (HACAT [2]) inactive; activator | Potency (HEK293T)

Cc1cc(O)c(C(C)C)cc1O[C@@H]1O[C@H](CO)[C@@H](O)[C@H](O)[C@H]1O
inactive: max response (CRL-7250) -11.2% | outcome (HEK293) | outcome (HaCat [1]) | outcome (KB-3-1) | max response (NIH3T3) 1.36% | outcome (HACAT [2]) | Potency (HEK293T)
